Shown are actives, neighbours in structure and some others; about 4.3% of the full set was active somewhere.
PfHsp40 yeast = compounds rescuing yeast from Plasmodium falciparum HSP40 toxicity | AID 504582 | actives 0.68% (n = 340,000) | growth rescue, % at 12.5 µM | S. cerevisiae expressing PfHsp40, growth rescue, ATP luminescence; in the data active = growth rescue above about 28%, passing the limit was not always enough; inconclusive = no clear call, values can overlap the other calls;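 note: yeast W303a lacking pdr1 and pdr3 grown in galactose medium; growth measured after three days at 30 °C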
MazEF act = activators of E. coli MazEF toxin-antitoxin RNase | FAM/BHQ RNA-DNA oligo cleavage fluorescence, 5 h | actives 0.32% (n = 350,000) | activation, % at 20 µM | AID 504720 | P0AE70; in the data active = activation above about 50%
Target sequence (P0AE70 whole entry, looked up): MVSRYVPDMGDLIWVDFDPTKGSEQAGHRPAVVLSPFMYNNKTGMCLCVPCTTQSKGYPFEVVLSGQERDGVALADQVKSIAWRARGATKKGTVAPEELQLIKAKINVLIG
Anthrax LF inh2 = inhibitors of Bacillus anthracis lethal factor protease; P15917; multiplex microsphere protease cleavage assay, LF; inhibition, % at 10 µM; actives 0.12% (n = 360,000)
BoNT F protease = blocks Botulinum neurotoxin F light chain protease; Multiplex microsphere protease cleavage assay, flow cytometry; inhibition, % at 10 µM; actives 0.22% (n = 360,000); AID 588497; in the data active = inhibition above about 35%, passing the limit was not always enough; inconclusive = no clear call, values can overlap the other calls
BoNT-A LC inh2 = inhibitors of Botulinum neurotoxin A light chain protease; inhibition, % at 10 µM; actives 0.17% (n = 360,000); multiplex microsphere protease substrate cleavage, flow cytometry
Bead autofluor = flagged as autofluorescent in microsphere protease counterscreen. AID 624483. actives 3.1% (n = 360,000). fluorescence intensity (test concentration not listed). compound autofluorescence counterscreen, microsphere flow cytometry; hits give high values; in the data active = fluorescence intensity above about 16000; inconclusive = no clear call, values can overlap the other calls
Large screens that a line does not name were inactive. Cut-off read from the data, not from the text of the source, unless noted: active = inhibition above about 30%; inconclusive = no clear call, values can overlap the other calls; inactive = below that.

CC1OC(CC(=O)O)CC2=C1C(=O)c1c(O)cccc1C2=O (stereo unspecified)	none
CCc1ccc(NC(=S)N(CCOC)C2CCN(C(C)=O)CC2)cc1	BoNT F protease 40
O=C(CSc1nnc(-c2cccs2)n1-c1ccccc1)N1CCOCC1	none
Cc1ccc(Cl)cc1N1CCN(CC(=O)Nc2ccc3[nH]c(=O)[nH]c3c2)CC1	Bead autofluor 19567
C=CCOn1c(=O)c(-c2cccs2)[n+]([O-])c2ccccc21	Bead autofluor 21222
Cc1ccc2[nH]c(=O)c(C(c3nnnn3C(C)(C)C)N(Cc3ccco3)CC3CCCO3)cc2c1 (stereo unspecified)	none
COc1ccc(C)cc1NC(=O)CCC(=O)Nc1nnc(C2CCCCC2)s1	none
O=C(O)c1ccc(N/N=C/c2cccc(F)c2)cc1	none
O=C(Nc1ccc(C2=NCCN2)cc1)c1ccc(C(=O)Nc2ccc(C3=NCCN3)cc2)c([N+](=O)[O-])c1	PfHsp40 yeast 125
CCC(=O)Nc1cccc(C2=NOC3(C2)C[C@H](C(N)=O)N(C(=O)CC#N)C3)c1 (stereo partly specified)	none
CC1CCCN(C(=O)C2c3ccccc3C(=O)N3CCc4ccccc4C23)C1 (stereo unspecified)	Bead autofluor 23724
O=C(COC(=O)/C=C/c1ccc(OC(F)F)cc1)Nc1ccc(N2CCOCC2)cc1	none
CCC1CCCCN1C(=O)c1cc(-c2ccc(Cl)c(Cl)c2)on1 (stereo unspecified)	BoNT-A LC inh2 inconclusive, Bead autofluor 25388
COC(=O)c1ccc(C(=O)OC)c(NC2=NS(=O)(=O)c3ccccc32)c1	Bead autofluor 23866
COc1ccc(/C=C2/SC(=O)N(NS(=O)(=O)c3ccccc3)C2=S)cc1OC	PfHsp40 yeast 35, Bead autofluor 21520
CCOC(=O)/C=C1\CC(=O)Nc2nonc2N1	Bead autofluor 22714
Cn1cc([C@@H]2C[C@H]3CN(Cc4cccc(Cl)c4)C(=O)[C@]34CCCN24)c2ccccc21	Bead autofluor 17603
O=C1CC(Nc2ccc(N3CCOCC3)cc2)C(=O)N1c1ccccc1 (stereo unspecified)	none
CCOC(=O)c1cc2c(c(CSc3nc4ccccc4c(=O)n3Cc3ccco3)c1)OCOC2	Bead autofluor 20266
O=C(N/N=C/c1c(O)n(-c2ccc(Cl)cn2)c(=O)c2ccccc12)C1CC1	none
O=C(CNCC1CCCO1)Nc1ccccc1-n1cccc1 (stereo unspecified)	none
Cc1nc2scc(C)n2c(=O)c1S(=O)(=O)Nc1ccc(N2CCOCC2)cc1	none
c1ccc(COc2ccc(CNCc3cccs3)cc2)cc1	Bead autofluor 20591
Cn1cccc1/C=C(\C#N)C(N)=S	none (no result: Anthrax LF inh2, BoNT F protease, BoNT-A LC inh2, Bead autofluor)
O=C(O)c1[nH]c2ccccc2c1NS(=O)(=O)Cc1ccccc1	Bead autofluor 16578
Cc1ccc(-n2nc3c(c2NC(=O)C(C)C)CS(=O)(=O)C3)cc1	none
O=C(Nc1ccccc1C(=O)O)c1cccc(NC(=O)c2ccccc2Br)c1	BoNT F protease inconclusive
Cc1ccc2nc(-c3cccc(Br)c3)c(Cc3cccc(Cl)c3)n2c1	none (no result: PfHsp40 yeast, MazEF act)
O=C(c1cccs1)N(Cc1ccccn1)Cc1ccco1	Bead autofluor 24079
CCCCOc1ccc(-n2nc(C)cc2C)nn1	none
Cc1ccc(N/C=C/C(=O)c2sc(-c3ccccc3)nc2C)cc1	BoNT-A LC inh2 32
COc1cc(OC)cc(-c2nc3cc(C)ccc3o2)c1	Bead autofluor 22263
CCC(=O)N1CCN(c2ccc(Cl)cc2NC(=O)c2ccc3c(c2)OCCO3)CC1	none
O=C(CCC1CCCCC1)Nc1cccc(C(=O)Nc2ccc(C(=O)O)cc2)c1	none
COCCn1c(SCC(=O)NCCc2ccccc2)nnc1-c1ccco1	Bead autofluor 17231
CCC(=O)c1ccc(N2CCN(C(=O)c3cccs3)CC2)c(F)c1	BoNT F protease inconclusive
C=CCn1c(O)c(C(C)=NCCN2CCOCC2)c(=O)[nH]c1=O	Bead autofluor 21797
COc1cccc(C(=O)NCc2ccc(N3CCN(C(=O)OC(C)(C)C)CC3)cc2)c1	Bead autofluor 20260
Cc1cccc(C)c1OCCNC(=O)C(=O)NCc1ccco1	none
CCN(CC)S(=O)(=O)c1ccc(S(=O)(=O)Nc2ccc3c(c2)oc2ccccc23)cc1	BoNT-A LC inh2 inconclusive, Bead autofluor 20070
CCn1c(SCC(=O)NC2CC2)nnc1-c1cccs1	none
COCCn1c(C)cc2c(c1=O)C(c1ccco1)C(C#N)=C(N)O2 (stereo unspecified)	Bead autofluor 21595
O=C(NC12CC3CC(CC(C3)C1)C2)c1cncc(Br)c1	none
COc1c(C)cc(S(=O)(=O)N2CCCC2)c(C)c1C	Bead autofluor 17139
Cc1cc(Cl)c(OCCN2C(=O)NC(C)(C)C2=O)c(Br)c1	Bead autofluor 20599
Cc1cccc(NC(=O)CNC(=O)c2cc(S(=O)(=O)N(C)C)ccc2N2CCCC2)c1C	none (no result: PfHsp40 yeast)
CCOc1cc([C@@H]2C[C@H]3CN(c4ccccc4)C(=O)[C@]34CCCN24)ccc1OC	Bead autofluor 22393
Cn1c2ccc(F)cc2c2ncn(CCN3CCOCC3)c(=O)c21	none
NC(=O)C1CCCN(Cc2c(C(=O)N3CCc4ccccc4C3)nc3ccc(Cl)cn23)C1 (stereo unspecified)	none
Cc1ccc([C@@H]2CC=C(C(=O)O)[C@H](c3ccc(Br)cc3)N2S(=O)(=O)c2ccccc2C)cc1	PfHsp40 yeast 318
O=C(O)c1cn(-c2ccccc2)c(=O)c2ccccc12	none
CN(CCc1ccccn1)Cc1ccc(Cl)cc1Cl	Bead autofluor 24561
Oc1ccc(/C=N/NC(=S)Nc2cccnc2)c(O)c1O	MazEF act 60
CCC(=O)Nc1nc(CC(=O)Nc2ccccc2OC)cs1	none
O=C(N/N=C/C=C/c1ccccc1[N+](=O)[O-])c1ccncc1	Anthrax LF inh2 inconclusive, BoNT F protease 55.5
COc1ccc(C(=O)CSc2nc(N)nc(SC)c2C#N)cc1	Bead autofluor 19201
CS(=O)(=O)N1CCN(c2ccc(NC(=O)c3ccc(-c4ccc(Cl)cc4)o3)cc2)CC1	Bead autofluor 17675
COc1cccc(N/C(SC)=C(/C#N)C(N)=O)c1	Bead autofluor 23601
CCCCN(CCCNC(=O)c1c(C)cc(=O)oc1C)c1ccccc1	Bead autofluor 22469
O=C(NC(=S)Nc1ccccc1N1CCCCC1)c1ccc(-c2cccc([N+](=O)[O-])c2)o1	none
O=C(c1ccc(Cl)cc1)c1cnc(-c2ccccc2)s1	none (no result: Anthrax LF inh2, BoNT F protease, BoNT-A LC inh2, Bead autofluor)
O=C(c1cnc2n(c1=O)CCS2)N1CCCc2ccccc21	Bead autofluor 22039
O=c1c(-c2ccc(Oc3ccccc3)cc2)[n+]([O-])c2ccccc2n1OCc1ccccn1	none
Cc1ccc(S(=O)(=O)N(C)CC(=O)NNC(=O)CCNS(=O)(=O)c2cccc(C)c2)cc1	none
COC(=O)c1ccc(NC(=O)CSc2nnc(-c3ccncc3)n2N)cc1	BoNT-A LC inh2 inconclusive, Bead autofluor 20637
Cc1cc(/C=C(\C#N)C(=O)Nc2ccc(F)cc2)c(C)n1-c1ccc(N2CCOCC2)c([N+](=O)[O-])c1	Bead autofluor 22759
